High-throughput results (PubChem BioAssay)
Rac1 wt GTP bind: human Rac1 wildtype GTP binding, inhibitors and activators. GST-Rac1 beads, fluorescent GTP binding, flow cytometry; actives lie on both sides; 0 = cold GTP competed, 100 = untreated. GTP binding activity (% of control), % at 10 µM. hit rate 0.27% among 190,000;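 active = GTP binding activity at least 20 points away from the 100% control level, either lower or higher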
Rab2A wt mod: changes GTP binding to wildtype dog Rab2A, up or down | P61105 | GST-Rab2 wt beads, Bodipy-GTP binding, flow cytometry | GTP binding activity, % at 10 µM | hit rate 0.19% among 190,000 | AID 760;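 active = GTP binding activity at least 20 points away from 100%, either lowered or raised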;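 note: 0% = beads with excess unlabeled GTP and 100% = no-compound control corrected for plate trend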
Rac1 act GTP bind: human Rac1 activated mutant GTP binding change. GST-Rac1 activated beads, fluorescent GTP binding, flow cytometry; actives lie on both sides; 100% means binding = to untreated wells. P63000. hit rate 0.11% among 190,000. AID 764. percent activity (GTP binding), % at 10 µM;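 active = GTP binding at least 20 percentage points away from the 100% baseline, in either direction, so actives lie on both sides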
HRas wt GTP: modulators of GTP binding to human HRas wildtype | P01112 | GST-Ras wt beads, Bodipy-FL-GTP binding, flow cytometry; actives lie on both sides | GTP binding activity, % at 10 µM | hit rate 0.14% among 190,000 | AID 759;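 active = GTP binding activity at least 20% away from the 100% baseline, either lowered as inhibitor or raised as activator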;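 note: 0% = unlabeled GTP competition control and 100% = no-compound control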
Rab7 wt GTP bind: alters GTP binding to wildtype dog Rab7 | GST-Rab7 beads, fluorescent GTP binding, flow cytometry; actives lie on both sides; untreated = 100%, excess cold GTP = 0% | GTP binding activity (percent of control), % at 10 µM | hit rate 0.055% among 190,000 | AID 758;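 active = fluorescent GTP binding to Rab7 beads changed by at least 20 points from the 100% baseline, either direction, mostly lower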;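 note: median green fluorescence of bound Bodipy-FL-GTP per Rab7 bead population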
Cdc42 wt GTP: changes GTP binding to wildtype human Cdc42; percent activity (GTP binding), % at 10 µM; AID 761; GST-Cdc42 beads, Bodipy-GTP binding, flow cytometry; actives lie on both sides; hit rate 0.2% among 190,000; P60953;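 active = percent activity GTP binding at least 20 points away from the 100% baseline, either down as inhibitor or up as activator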;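 note: median bead fluorescence of bound Bodipy-FL-GTP at 100 nM; 0% = excess unlabeled GTP control and 100% = no compound control; below 100% means less GTP binding so inhibitor and above means activator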
Target sequence (P60953 whole entry, looked up): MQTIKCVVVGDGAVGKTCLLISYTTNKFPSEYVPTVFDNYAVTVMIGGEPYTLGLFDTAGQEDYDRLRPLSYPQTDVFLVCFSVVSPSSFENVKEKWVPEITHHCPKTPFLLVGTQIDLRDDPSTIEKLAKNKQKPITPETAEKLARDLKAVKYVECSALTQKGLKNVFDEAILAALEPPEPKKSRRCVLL
* hit, by the source's call; [ ] = remark or other dose. This is a sample that favours compounds with a hit; in the whole collection about 0.37% have one here.

SMILES	Rac1 wt GTP bind	Rab2A wt mod	Rac1 act GTP bind	HRas wt GTP	Rab7 wt GTP bind	Cdc42 wt GTP
Cc1ccc(N2CCN(c3ccc(C)cc3)C2c2ccncc2)cc1	105	99	102	101	102	103
S=C(N/N=C/c1ccccc1Cl)Nc1ccccc1	100	98	98	97	100	96
CCN(CC)c1ccc(-c2nn3c(-c4cccnc4)nnc3s2)cc1	83	73*	84	73*	88	72*
O=C(CCN1CCCCC1)c1ccc2c(c1)OCCO2	108	103	102	103	103	105
COc1ccc(C(=O)NC(=S)N2CC(C)OC(C)C2)cc1 (stereo unspecified)	137*[activator]	98	98	91	93	154*[activator]
COc1cc(/C=C(\C#N)c2nc3ccc(C)cc3[nH]2)cc([N+](=O)[O-])c1O	70*	77*	85	83	84	78*
Cc1c(NS(=O)(=O)c2ccc3c(c2)n(C)c(=O)n3C)c(=O)n(-c2ccccc2)n1C	109	103	102	103	98	104
O=C(Nc1ccccc1)C1=C(c2ccccc2)S(=O)(=O)CCS1(=O)=O	87	87	81	90	98	77*
Cc1ccc2nc3ccc(N4CCCC4)nn3c(=O)c2c1	106	106	100	104	103	107
CN1/C(=C\C=C(/C#N)C(=O)Nc2ccc(Cl)cc2)C(C)(C)c2ccccc21	116	133*[activator]	116	105	118	106
